# High-throughput results deposited in PubChem by National Center for Advancing Translational Sciences (NCATS).
# Hits are enriched below; roughly 18% of the tested compounds scored in any of these assays.
# Six1-Eya2 blk – qHTS Assay for Inhibitors of the Six1/Eya2 Interaction; actives 0.56% (n = 360,000); AlphaScreen GST-Six1/His-Eya2 binding, biochemical; stronger effect = lower value; activity change, % (no concentration beside the values); Homeobox protein SIX1 (Homo sapiens) + Protein phosphatase EYA2 (Homo sapiens), …; AID 651725, 2012; in the data active means activity change below about -65%; inconclusive means mostly about -30% to -63%
# Target sequence (O00167 whole entry, looked up): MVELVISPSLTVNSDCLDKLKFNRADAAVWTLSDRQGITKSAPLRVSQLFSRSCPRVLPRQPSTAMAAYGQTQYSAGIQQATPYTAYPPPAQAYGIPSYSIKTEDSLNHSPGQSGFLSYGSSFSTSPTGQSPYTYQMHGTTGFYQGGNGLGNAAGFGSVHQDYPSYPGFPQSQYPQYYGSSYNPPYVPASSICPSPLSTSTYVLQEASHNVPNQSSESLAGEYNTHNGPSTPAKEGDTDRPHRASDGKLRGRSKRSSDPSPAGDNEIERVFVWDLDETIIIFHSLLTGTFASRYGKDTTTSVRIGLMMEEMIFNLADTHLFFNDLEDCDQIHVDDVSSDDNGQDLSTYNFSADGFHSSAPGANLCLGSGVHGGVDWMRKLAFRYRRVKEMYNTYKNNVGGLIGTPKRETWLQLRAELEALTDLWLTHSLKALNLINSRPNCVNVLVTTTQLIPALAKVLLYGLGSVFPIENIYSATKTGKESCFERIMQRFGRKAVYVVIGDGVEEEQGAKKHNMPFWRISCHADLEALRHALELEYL
# Target sequence (Q15475 whole entry, looked up): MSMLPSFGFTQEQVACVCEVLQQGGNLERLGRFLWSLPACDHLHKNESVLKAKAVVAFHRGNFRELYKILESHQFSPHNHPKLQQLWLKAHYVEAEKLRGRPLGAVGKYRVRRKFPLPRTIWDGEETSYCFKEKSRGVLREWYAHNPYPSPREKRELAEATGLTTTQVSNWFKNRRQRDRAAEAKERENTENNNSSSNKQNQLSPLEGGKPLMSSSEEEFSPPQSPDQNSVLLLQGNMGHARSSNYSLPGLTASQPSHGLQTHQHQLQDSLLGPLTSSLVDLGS
#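 Homogeneous AlphaScreen proximity assay pairing GST-Six1 with His-tagged Eya2 (added as 5X mix: 250 nM and 500 nM) in 50 mM Tris pH 8.0, 300 mM NaCl, 1 mM TCEP. Glutathione donor and nickel acceptor beads; 1 h, 37 °C, dark.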
# DT40 TDP1 CPT – qHTS for Inhibitors of human tyrosyl-DNA phosphodiesterase 1 (TDP1): qHTS in cells in presence of CPT | chicken DT40 Tdp1-/-;hTDP1 cells + 20 nM CPT, ATP luminescence, 48 h | Potency, µM (doses to about 46.2 µM), inactives show at the highest dose activity change, negative = growth inhibition, most hits filed as inhibitors | actives 12% (n = 420,000) | AID 686979, 2013; further: potency means the concentration at half of the fitted maximal effect; nearly all actives have a fitted effect of over 55% in size
#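 Chicken DT40 Tdp1-/- cells complemented with human TDP1, 400 cells/well, exposed to compounds plus 20 nM camptothecin for at least 48 h at 37 C; viability read as ATP content by CellTiter-Glo luminescence.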
# CtBP-E1A blk – qHTS Assay for Inhibitors of the CtBP/E1A Interaction; CtBP / adenovirus E1A interaction (AlphaScreen); AlphaScreen GST-E1A/His-CtBP binding, 1536-well; stronger effect = lower value; actives 0.49% (n = 340,000); activity change, % (test concentration not listed); in the data active means activity change below about -65%; inconclusive means mostly about -30% to -63%
#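 In 5 uL wells, 23 nL compound meets equimolar GST-E1A and His-CtBP (5X stock 125 nM each) for 2 h, 37 °C. Beads (5X, 50 ug/mL) then 1 h, 37 °C, dark.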
# TDP1 cell noCPT – qHTS for Inhibitors of human tyrosyl-DNA phosphodiesterase 1 (TDP1): qHTS in cells in absence of CPT. DT40 Tdp1-/- hTDP1 cells, no CPT, ATP luminescence, 48 h. Potency, µM (doses to about 46.2 µM), without a hit: at the top dose activity change, negative = growth inhibition, actives largely listed as inhibitors. actives 15% (n = 420,000). AID 686978, 2013; further: potency means the concentration at half of the fitted maximal effect; nearly all actives have a fitted effect of over 55% in size
#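 DT40 Tdp1-/-;hTDP1 cells, no CPT (DMSO vehicle only), 400 cells/well; compounds pin-transferred; ≥48 hr, 37 °C; CellTiter-Glo 30 min RT dark, luminescence read.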
# TDP1 inh – qHTS Assay for Inhibitors of Tyrosyl-DNA Phosphodiesterase (TDP1); actives 0.28% (n = 350,000); Tyrosyl-DNA phosphodiesterase 1 (Homo sapiens), Q9NUW8; Potency, µM (doses to about 130 µM), for the others: at the highest dose activity change, negative = inhibition, most hits filed as inhibitors; recombinant TDP1, AlphaScreen DNA substrate cleavage; further: potency means the concentration at half of the fitted maximal effect; nearly all actives have a fitted effect of over 40% in size
#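 E. coli-derived human Tdp1, 1 nM final. Cpd preinc 15 min RT; substrate 15 nM final, 5 min RT; AS bead mix 10 ug/ml final, 10 min RT. Signal loss = tyrosine-FITC cleavage. No-enzyme wells = max signal.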
# IL-1B inflam inh – qHTS for Inhibitors of Inflammasome Signaling: IL-1-beta AlphaLISA Primary Screen; AID 743279, 2014; actives 4.7% (n = 360,000); THP-1 LPS/ATP IL-1B secretion, AlphaLISA, 16 h; stronger effect = lower value; activity change, % at 57.5 µM; in the data active means activity change below about -50%; inconclusive means mostly about -30% to -49%
#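 THP-1 cells pretreated 1 hr with compounds (up to 57.5 uM final), then stimulated with LPS (250 ng/mL final) plus ATP (1.25 mM final); secreted IL-1B measured by AlphaLISA after 16 hr, decreased signal indicating inhibition.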
# Numbers without * were called inactive; ? = inconclusive; . = not tested or not shown. Unless noted, the call rests on the fitted dose curve; in most records, active means well fitted curve in the direction sought with a large enough effect; inconclusive means small, poorly fitted or top-dose-only effect, or another doubt; inactive means no such curve, though single readings can be large; an effect the other way counts as inactive or inconclusive. On the % scale 0 is the no-effect control and ±100 the full control effect.
SMILES,Six1-Eya2 blk,DT40 TDP1 CPT,CtBP-E1A blk,TDP1 cell noCPT,TDP1 inh,IL-1B inflam inh
Nc1ccc(S(=O)(=O)c2ccc(N)nc2)cc1,8,-4%,1,2%,.,-5
NC(Cc1ccc(F)cc1)c1csc(Nc2ccc(C(=O)NCCCO)cn2)n1 (configuration not stated),-68*,?,-72*,?,.,-4
O=C(c1ccc(Br)cc1)C(CN1CCOCC1)c1ccccc1 (configuration not stated),-21,1.3µM*,1,2.1µM*,.,-98*
N#CC1=C2SCN(C3CCCCC3)CN2C(=O)CC1c1ccc(Cl)cc1 (configuration not stated),.,4.6µM*,.,?,-2%,.
CCn1ccc(C(=O)Nc2cccc(Cl)c2)n1,7,2%,2,-14%,-4%,-4
COc1ccc(CNC(=O)c2ccc3c(Cl)c4c(nc3c2)CCCC4)c(OC)c1,.,?,.,23µM*,8%,.
O=C(Nc1cccc(NC(=O)c2cccnc2)c1)c1cccnc1,3,-2%,7,-15%,5%,-3
COc1ccc(N2C(=O)C3C(C2=O)C(C(=O)c2ccc(Cl)cc2)N2CCCC32)cc1 (configuration not stated),5,?,2,?,11%,.
Cc1ccc2cc(CN(Cc3ccco3)C(=S)NCC3CCCO3)c(=O)[nH]c2c1C (configuration not stated),-19,18µM*,-5,26µM*,9%,-26
Cc1ccc2[nH]c(CSc3nnc(NC(=O)COc4ccccc4F)s3)cc(=O)c2c1,.,?,.,?,-5%,.
CCc1ccc(NC(=O)Cn2c(=O)n(-c3ccccc3C)c(=O)c3c2c2cc(OC)ccc2n3C)cc1,.,?,.,-27%,3%,.
COc1ccc(/C(O)=C/C(=O)C(=O)NNC(=O)C(O)(c2ccccc2)c2ccccc2)cc1,-20,?,7,-27%,-1%,7
O=C(O)C(Cc1ccccc1)N1C(=O)C2C3CCC(C3)C2C1=O (configuration not stated),9,-16%,0,-6%,.,0
O=C(Oc1cc(=O)oc2c1c(=O)n1c3c(cccc23)CC1)c1ccccc1,-19,?,-5,?,-1%,.
CCCN1Cc2cccc(C(=O)Nc3ccc(C)cc3)c2C1=O,0,-13%,-1,-4%,7%,?
Cc1ccccc1N(CC(=O)N1CCCC1)S(=O)(=O)c1ccc(Cl)cc1,-1,?,2,?,.,9
CC(=O)Nc1ccc(Nc2cc(C(C)C)nc3c(-c4ccccc4)c(C)nn23)cc1,13,?,-10,?,4%,-76*
Cc1cccc(NC(=S)NCCc2c[nH]c3ccccc23)c1,-19,?,-10,?,-5%,2
COc1ccccc1N(C(=O)c1snc(C(N)=O)c1N)C(C(=O)NC1CCCCC1)c1cccc(OC)c1OC (configuration not stated),1,?,4,16µM*,.,0
COc1cc(/C=N/n2c(-c3ccccc3)n[nH]c2=S)cc(OC)c1OC,-6,2%,-3,?,.,51
CCOC(=O)c1cc2c(=O)n3ccccc3nc2n(CC2CCCO2)c1=NC(C)=O (configuration not stated),10,-4%,3,-24%,8%,-13
O=c1cc(O)c2ccccc2n1Cc1ccccc1Cl,2,-8%,8,1%,-3%,19
CCOc1ccccc1-n1nnnc1SCC(=O)NCc1ccco1,28,-11%,.,-23%,-5%,3
O=C(c1ccco1)N1c2ccccc2Sc2ccccc21,-3,?,-1,?,5%,-50*
Cn1c(=O)c2cc(NC(=O)NCc3ccccc3)ccc2n1Cc1cccc(C(F)(F)F)c1,14,?,27,?,.,23
SMILES,Six1-Eya2 blk,DT40 TDP1 CPT,CtBP-E1A blk,TDP1 cell noCPT,TDP1 inh,IL-1B inflam inh
O=C(COC(=O)CSc1ccc([N+](=O)[O-])cc1)NC1CCCCCCC1,5,?,-11,-7%,.,-7
CCCn1c2ccccc2c2cnn(CC(=O)NCCCN3CCCCC3)c(=O)c21,-22,-2%,.,-6%,0%,-6
O=C(COC(=O)C1CC2CCCC(C1)C2=O)c1cccc(Br)c1 (configuration not stated),3,0%,.,?,-3%,16
COc1ccc(OC)c(C2=NNC(=NCc3ccc4c(c3)OCO4)SC2)c1,-21,?,-28,?,5%,0
CN(C)c1ccc(C(CNS(=O)(=O)c2ccc3ccccc3c2)c2c[nH]c3ccccc23)cc1 (configuration not stated),?,?,?,?,12%,-17
CCN(CC)CCn1c2ccccc2c2nc3ccccc3nc21,1,?,.,23µM*,.,-97*
COCCNC(=O)c1sc2ncccc2c1-n1c(C)ccc1C,.,18µM*,.,?,5%,.
COc1cccc(OC)c1C(=O)Nc1cccnc1,-1,-11%,.,1%,0%,5
C[C@@H]1CCCCO[C@H](CN(C)C(=O)NC2CCCCC2)[C@@H](C)CN([C@H](C)CO)C(=O)c2cc(NC(=O)c3ccccc3)ccc2O1,-1,?,5,21µM*,.,?
c1ccc(-n2ncc3c(N4CCN(CCOc5cccc6ccccc56)CC4)ncnc32)cc1,0,16µM*,1,26µM*,6%,8
O=C1CN(C(=O)c2ccc(Br)o2)C(c2ccccc2)c2cc(Br)ccc2N1 (configuration not stated),-22,16µM*,-12,21µM*,-7%,?
Cc1cc(-c2c(C)[nH]n(-c3ccccc3)c2=O)n(-c2ccccc2)n1,-2,-22%,-9,1%,4%,6
CCCCOc1ccc(C2=NC(c3cccs3)=Nc3ccc(CC)cc3N2)cc1,.,21µM*,.,?,7%,.
Cc1ccc(NC(=O)CCCCCCCCCCC2COCCO2)c(C)c1 (configuration not stated),4,21µM*,13,18µM*,3%,1
O=C(COc1ccc(F)cc1)Nc1nc(-c2ccccn2)cs1,-84*,7.3µM*,?,7.3µM*,8%,21
